Six1-Eya2 inh: inhibitors of human Six1/Eya2 interaction; AID 651725; AlphaScreen GST-Six1/His-Eya2 binding, biochemical; stronger effect = lower value; 360,000 compounds, 0.56% hits; activity change, % (concentration not given with the values); Q15475+O00167; in the data active = activity change below about -65%; inconclusive = mostly about -30% to -63%
Target sequence (O00167 whole entry, looked up): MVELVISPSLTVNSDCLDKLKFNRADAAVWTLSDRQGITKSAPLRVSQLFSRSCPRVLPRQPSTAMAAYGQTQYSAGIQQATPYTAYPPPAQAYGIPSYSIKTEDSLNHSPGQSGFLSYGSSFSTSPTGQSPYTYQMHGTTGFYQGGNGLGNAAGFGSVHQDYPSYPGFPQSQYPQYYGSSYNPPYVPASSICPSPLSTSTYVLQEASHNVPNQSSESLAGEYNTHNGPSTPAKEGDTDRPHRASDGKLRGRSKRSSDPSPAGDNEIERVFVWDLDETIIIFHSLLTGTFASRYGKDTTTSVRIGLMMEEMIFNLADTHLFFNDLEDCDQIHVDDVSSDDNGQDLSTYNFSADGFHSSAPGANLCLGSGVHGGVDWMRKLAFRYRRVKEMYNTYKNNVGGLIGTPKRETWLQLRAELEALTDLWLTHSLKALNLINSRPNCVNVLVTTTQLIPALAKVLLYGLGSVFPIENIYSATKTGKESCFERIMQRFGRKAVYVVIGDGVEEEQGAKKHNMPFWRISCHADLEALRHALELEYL
Target sequence (Q15475 whole entry, looked up): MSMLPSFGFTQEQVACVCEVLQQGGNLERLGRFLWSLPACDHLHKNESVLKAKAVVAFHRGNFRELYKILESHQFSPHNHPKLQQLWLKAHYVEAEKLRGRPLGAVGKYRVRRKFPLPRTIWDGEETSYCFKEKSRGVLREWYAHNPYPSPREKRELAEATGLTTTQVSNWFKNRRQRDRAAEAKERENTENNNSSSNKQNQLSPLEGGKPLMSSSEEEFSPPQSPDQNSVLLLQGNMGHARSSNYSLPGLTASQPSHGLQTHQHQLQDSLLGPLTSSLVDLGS
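Homogeneous AlphaScreen proximity assay pairing GST-Six1 with His-tagged Eya2 (added as 5X mix: 250 nM and 500 nM) in 50 mM Tris pH 8.0, 300 mM NaCl, 1 mM TCEP. Glutathione donor and nickel acceptor beads; 1 h, 37 °C, dark.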
DT40 TDP1 no CPT: qHTS for Inhibitors of human tyrosyl-DNA phosphodiesterase 1 (TDP1): qHTS in cells in absence of CPT; DT40 Tdp1-/- hTDP1 cells, no CPT, ATP luminescence, 48 h; Potency, µM (highest dose often 46.2 µM), without a hit: at the highest dose activity change, negative = growth inhibition, hits mostly inhibitors; 420,000 compounds, 15% hits; AID 686978, 2013; note: potency is the fitted concentration of half-maximal effect; nearly all actives have a fitted effect of over 55% in size
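DT40 Tdp1-/-;hTDP1 cells, no CPT (DMSO vehicle only), 400 cells/well; compounds pin-transferred; ≥48 hr, 37 °C; CellTiter-Glo 30 min RT dark, luminescence read.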
TDP1 block: blocks human tyrosyl-DNA phosphodiesterase 1. Potency, µM (top dose mostly 130 µM), for inactives: top-dose activity change, negative = inhibition, usual class: inhibitors. 350,000 compounds, 0.28% hits. recombinant TDP1, AlphaScreen DNA substrate cleavage; note: potency is the fitted concentration of half-maximal effect; nearly all actives have a fitted effect of over 40% in size
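AlphaScreen read-out: signal falls as enzyme removes the 3' tyrosine-FITC from a 5'-biotinylated DNA oligo (15 nM, 5 min, RT). Enzyme was E. coli-made recombinant Tdp1 at 1 nM, exposed to compound for 15 min beforehand; beads 10 ug/ml, 10 min.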
CtBP-E1A inh: CtBP/E1A binding inhibition | AlphaScreen GST-E1A/His-CtBP binding, 1536-well; stronger effect = lower value | activity change, % (concentration not given with the values) | 340,000 compounds, 0.49% hits | AID 651724; in the data active = activity change below about -65%; inconclusive = mostly about -30% to -63%
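AlphaScreen with 125 nM GST-E1A and 125 nM His-CtBP (5X stocks) in Tris pH 8.0, 300 mM NaCl, BSA, Tween 20, TCEP. Compounds preincubated 2 h at 37 deg C, then glutathione donor/nickel acceptor beads added for 1 h at 37 deg C in dark.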
IL-1B inflam inh: inhibitors of inflammasome signaling (IL-1 beta secretion) | THP-1 LPS/ATP IL-1B secretion, AlphaLISA, 16 h; stronger effect = lower value | activity change, % at 57.5 µM | 360,000 compounds, 4.7% hits | AID 743279; in the data active = activity change below about -50%; inconclusive = mostly about -30% to -49%
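Secreted IL-1B measured by AlphaLISA bead assay after 16 h compound exposure of THP-1 cells; compounds (final up to 57.5 uM) added 1 h before LPS (250 ng/mL) and ATP (1.25 mM) stimulation; lower signal means less secretion.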
TDP1 cell CPT: DT40-hTDP1 cell growth loss with CPT; chicken DT40 Tdp1-/-;hTDP1 cells + 20 nM CPT, ATP luminescence, 48 h; 420,000 compounds, 12% hits; Potency, µM (doses to about 46.2 µM), without a hit: at the top dose activity change, negative = growth inhibition, hits mostly inhibitors; AID 686979; note: potency is the fitted concentration of half-maximal effect; nearly all actives have a fitted effect of over 55% in size
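Chicken DT40 Tdp1-/- cells complemented with human TDP1, 400 cells/well, exposed to compounds plus 20 nM camptothecin for at least 48 h at 37 C; viability read as ATP content by CellTiter-Glo luminescence.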
Numbers without * were called inactive; u = inconclusive; x = not tested or not shown; [ ] = dose if it differs, or a comment. An excerpt weighted towards active compounds, which were near 18% of everything screened. Unless noted, calls come from the whole dose curve; as a rule, active = well fitted curve in the direction sought with a large enough effect; inconclusive = small, poorly fitted or top-dose-only effect, or another doubt; inactive = no such curve, though single readings can be large; an effect the other way counts as inactive or inconclusive. % is set by controls: 0 for no effect and ±100 for the full control effect.

SMILES | Six1-Eya2 inh | DT40 TDP1 no CPT | TDP1 block | CtBP-E1A inh | IL-1B inflam inh | TDP1 cell CPT
CN(C)C(=O)c1nc2ccc(Cl)cn2c1CN1CCCC(OCc2cccnc2)C1 (centres undefined) | -3 | -13% | 2% | x | -3 | 0%
CC(C)(C)NC(=O)C1c2ccccc2OCC(=O)N1Cc1ccc2c(c1)OCO2 (centres undefined) | 0 | -9% | x | -3 | -4 | -29%
COc1cccc(-c2csc(NC(=O)Nc3ccccc3)n2)c1 | -22 | 2.3µM* | x | 2 | -22 | 7.3µM*
N#Cc1cc(-c2ccccc2)nc(N2CCNCC2)n1 | 52 | u | 1% | -1 | -12 | -5%
O=C(c1cnn2c(C(F)F)cc(-c3ccccc3)nc12)N1CCc2ccccc21 | -2 | u | 2% | 7 | 51 | 18µM*
COC(=O)CNC(c1ccccc1)c1cc(Br)ccc1NC(=O)c1ccccc1 (centres undefined) | x | u | 2%[12.3 µM] | x | x | 21µM*
Cc1cc(C2=NNC(=NC3CC3)SC2)c(C)n1Cc1ccco1 | -5 | 8.2µM* | 5% | -2 | 6 | 16µM*
O=C(CSc1cccc2cccnc12)N/N=C/c1ccncc1 | -20 | -15% | 2% | x | 8 | -25%
COc1ccc(C(=O)/C=C2\C(=O)Nc3ccc(Br)cc32)cc1 | -2 | 18µM* | x | 5 | -99* | 2.9µM*
CC(c1n[nH]c(=S)n1Cc1ccccc1)N(C)C (centres undefined) | 1 | u | 5% | 10 | 8 | u
CC12c3ccccc3C(c3ccccc31)C1C(=O)N(c3ccncc3)C(=O)C12 (centres undefined) | -6 | 16µM* | 2% | -4 | 0 | 16µM*
COc1cccc(CNC(=O)C2CCN(C(=O)N3CCOc4ccc(Cl)cc43)CC2)c1OC | x | 21µM* | 10% | x | x | u
COc1cccc(NC(=O)c2oc3ccccc3c2NC(=O)c2ccccc2C)c1 | x | u | -6% | x | x | 10µM*
COc1cc(Cn2c3ccc(NC(=O)CC(C)(C)C)cc3c(=O)n2C)ccc1F | -2 | u | x | 2 | -18 | u
COC(=O)c1nnn(CC(=O)Nc2ccc(C)c(F)c2)c1C(=O)OC | -2 | -3% | 8% | -2 | 7 | -8%
COc1cccc(CNc2ccc(N3CCCCC3)cc2)c1OC | -66* | u | 15% | u | -3 | 26µM*
CCOC(=O)c1cc2c(=O)n3ccccc3nc2n(Cc2ccco2)c1=NC(=O)c1ccc(C(C)(C)C)cc1 | x | -27% | 0% | x | x | -13%
CCNc1nc(N2CCCCC2)nc(-n2nnc(C(=O)OCC)c2C)n1 | -1 | u | 0% | -3 | -17 | u
CCCOc1ccc(C2=NNC(c3cccs3)=Nc3ccc(OC)cc32)cc1 | -25 | -4% | 2% | -24 | -21 | -4%
CC(C)c1ccc(S(=O)(=O)N2CCN(C(=O)n3ccnc3)CC2)cc1 | 2 | -1% | 3% | -4 | u | u
COc1ccc(NC(=O)c2nnn(Cc3nc(-c4cc(Br)ccc4OC)oc3C)c2C)cc1 | x | 18µM* | 2% | x | x | -21%
CCCC(=O)N1CCC1(C)C(=O)Nc1scc(C)c1C#N (centres undefined) | 4 | 15µM* | x | 3 | 7 | 21µM*
COc1ccc(Br)c(C(=O)Nc2ccc(F)cc2)c1 | -1 | -5% | 8% | -12 | -18 | -7%
Cc1cc(=O)oc2cc(OCC(=O)Nc3c(C(C)C)cccc3C(C)C)ccc12 | x | 13µM* | 5%[12.3 µM] | x | x | u
COc1ccccc1OC(C)C(=O)Nc1cccc(-c2nc3ccccc3o2)c1 (centres undefined) | x | 21µM* | x | x | x | u
SMILES | Six1-Eya2 inh | DT40 TDP1 no CPT | TDP1 block | CtBP-E1A inh | IL-1B inflam inh | TDP1 cell CPT
Cc1cc(SCC(=O)Nc2ccc3[nH]c(=O)[nH]c3c2)nc2ccccc12 | 0 | -27% | 45µM* | 0 | -2 | -16%
COc1ccc(NC(=O)c2cc([N+](=O)[O-])ccc2N2CCCCC2)cc1OC | u | u | 6% | -4 | 12 | 21µM*
Cc1cc(C(F)F)nn1CC(=O)Nc1cc([N+](=O)[O-])ccc1F | 8 | 7% | 4% | 0 | -5 | -10%
Cc1ccc(-n2nc(C)c3c(C)cc(=O)n(CC(=O)N4CCCc5ccccc54)c32)cc1 | x | 3% | 2% | x | x | -7%
CCOC(=O)CNC(=S)N(Cc1ccccc1)Cc1ccccc1F | 9 | u | 2% | 0 | -56* | 3%
O=c1c(O)c(-c2ccc(O)cc2)oc2cc(O)cc(O)c12 | -19 | u | 17%[56.1 µM] | -15 | 28 | u
COc1ccc(OC)c(N=c2ssnc2Cl)c1 | -2 | 12µM* | 6% | -9 | -7 | 12µM*
CCC(CC)C(=O)N(C)c1c(C)nc2c(OCc3ccccc3OC)cccn12 | 2 | 15µM* | x | 0 | 25 | u
Cc1nc2ccccc2c2oc(C(=O)N3CCCC(C)C3)cc12 (centres undefined) | 6 | u | 1% | x | 24 | u
N=c1c2c(n(Cc3cccc(Cl)c3)c3c1CCC3)CCCC2 | -1 | 1.8µM* | 1% | 7 | -79* | 2.6µM*
COc1cc(C(=O)NCC(c2ccc(F)cc2)N2CCOCC2)ccc1OCc1ccccc1Cl (centres undefined) | -3 | u | x | 0 | -60* | u
NC(=O)CC(NC(=O)c1ccc(Br)cc1)c1ccc(N2CCN(c3ccc(F)cc3)CC2)c([N+](=O)[O-])c1 (centres undefined) | -7 | 23µM* | 8% | -11 | -10 | 26µM*
Nc1ccc(N2CCCCCC2)cc1 | x | x | -5% | x | x | x
C=Cc1ccc(CN2C(=O)c3ccccc3Sc3ccc(C(=O)OCc4ccco4)cc32)cc1 | x | x | 1% | x | x | x
O=C(Nc1cccc(S(=O)(=O)C(F)F)c1)c1ccc(Cl)c(S(=O)(=O)N2CCOCC2)c1 | -1 | 18µM* | 3% | -3 | -63* | 16µM*
O=C(C1CC1)N1CCc2cc(Br)cc(S(=O)(=O)NC3CCCCC3)c21 | -15 | u | 8% | -12 | u | u
O=C(COc1cccnc1[N+](=O)[O-])Nc1ccc2c(c1)OCO2 | 8 | 0% | x | x | 14 | -6%

Compound activity (PubChem BioAssay)
